# The list is not random: actives were taken first. Their share in the collection is about 31%.
# CYP2C19 activ = cytochrome P450 2C19 (human) activation; activation factor at 5 µM; 96,000 tested, under 10 active; recombinant CYP2C19, luciferin-H EGE luminescence; stronger effect = higher value; 0 = fully inhibited enzyme, 1 = untreated enzyme; P33261;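 active = activation factor of at least 2 at 5 µM in the primary screen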
# PLAP activator = human PLAP activation; AID 696; hit rate 1.2% among 96,000; activation fold at 20 µM; purified PLAP enzyme, luminescent substrate read-out; stronger effect = higher value; in the data active = activation fold above about 2
# CYP2C9 activ = activators of human CYP2C9 | recombinant CYP2C9, luciferin-H conversion, luminescence; stronger effect = higher value; factor 1 = untreated enzyme, 0 = blocked | activation factor at 5 µM | hit rate 1.4% among 96,000;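 active = activation factor of 2 or more for CYP2C9 at a 5 µM dose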
# Target sequence (P11712 whole entry, looked up): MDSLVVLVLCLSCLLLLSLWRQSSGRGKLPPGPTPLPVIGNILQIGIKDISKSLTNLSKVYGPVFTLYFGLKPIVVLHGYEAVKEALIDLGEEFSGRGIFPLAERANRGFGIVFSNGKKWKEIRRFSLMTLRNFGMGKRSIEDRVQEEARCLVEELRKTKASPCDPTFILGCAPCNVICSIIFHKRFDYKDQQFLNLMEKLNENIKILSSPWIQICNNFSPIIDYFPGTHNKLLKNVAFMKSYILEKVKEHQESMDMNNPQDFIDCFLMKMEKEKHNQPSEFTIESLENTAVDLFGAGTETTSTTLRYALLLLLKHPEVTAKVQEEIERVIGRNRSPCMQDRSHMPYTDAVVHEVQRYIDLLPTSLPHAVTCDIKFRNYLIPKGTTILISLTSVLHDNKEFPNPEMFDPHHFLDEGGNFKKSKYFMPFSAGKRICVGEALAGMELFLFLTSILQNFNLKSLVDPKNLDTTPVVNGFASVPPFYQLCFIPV
# CYP2C19 inh = inhibitors of human CYP2C19; CYP2C19 Supersomes, luciferin-H EGE luminescence, 30 min; P33261; inhibition, % at 5 µM; hit rate 21% among 96,000;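 active = CYP2C19 inhibition above a set limit at 5 µM in the primary screen, cut at about 50% in these data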
# CYP2C9 inhib = human CYP2C9 inhibition | P11712 | CYP2C9 Supersomes, luciferin-H conversion, luminescence | inhibition, % at 5 µM | hit rate 20% among 96,000 | AID 777;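 active = blocking of liver enzyme CYP2C9 beyond about 50% at 5 µM, limit read from the data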
# Hits are given with their value; - = inactive; . = no result given.
SMILES,CYP2C19 activ,PLAP activator,CYP2C9 activ,CYP2C19 inh,CYP2C9 inhib
CCOc1ccc(-c2nc(-c3ccncc3)no2)cc1OCC,-,-,-,-,63.2
CC(=O)/C(=C/Nc1ccc(Oc2ccccc2)cc1)c1ccccc1,-,-,-,68,89
CCOC(=O)N1CCN(c2nc(C)c3c(n2)CC(C)CC3=O)CC1 (centres undefined),-,-,-,-,52.3
COc1ccc(C(=O)CSc2nc3nc(C)cc(C)n3n2)cc1OC,-,-,-,-,-
O=C(COC(=O)CC12CC3CC(CC(C3)C1)C2)Nc1ncc(Cl)cc1Cl,-,-,-,89,66
Cc1cc(-c2nc3c4c5c(sc4[nH]c(=O)n3n2)CCC5)c(C)o1,-,-,-,-,51
Cc1cc(Nc2cnc3ccccc3n2)n(-c2ccccc2)n1,-,-,-,69,72
COc1ccccc1NC(=O)CSc1nnc(C)n1Cc1ccccc1,-,-,-,52.3,-
O=Cc1ccc2noc(-c3ccc(Cl)cc3)c2c1,-,-,-,-,-
COc1ccccc1NC(=O)CSc1nnc(-c2ccncc2)o1,-,-,-,84,-
Cc1ccccc1S(=O)(=O)NC1OC(=O)C(Cl)=C1Cl (centres undefined),-,-,-,-,-
CCOc1ccccc1COC(=O)c1cccc(-n2cnnn2)c1,-,-,-,-,-
COc1cc2[nH]c(=O)n(CCCCCC(=O)N3CCN(c4ccccc4)CC3)c(=O)c2cc1OC,-,-,-,79,70
COc1ccccc1CNC(=O)C1CC(c2cccc([N+](=O)[O-])c2)=NO1 (centres undefined),-,-,2.5,-,-
C=CCOc1ccc(CNC(C)(C)C)cc1OC,-,-,-,-,-
CC1CCc2nn(CC(=O)NCCN3CCCCC3C)cc2C1 (centres undefined),-,-,-,-,-
CCOC(=O)Cn1nc(-c2ccc(F)cc2)oc1=O,-,-,-,58,-
Cc1nnc(SCCn2c(N3CCC(C)CC3)nc3c2c(=O)[nH]c(=O)n3C)s1,-,-,-,-,-
O=C(c1ccco1)N1CCN(c2ncnc3sc4c(c23)CCC4)CC1,-,-,-,72,86
CC(C)c1nnc(NC(=O)CSc2ccccc2)s1,-,-,-,63,62
CC(C)(C)NS(=O)(=O)c1ccc(CCC(=O)Nc2cc(Cl)ccc2Oc2ccccc2)cc1,-,-,-,73.0,89.7
COc1ccc(O)c(C(=O)c2cnn(C(=O)c3cc(C)oc3C)c2)c1,-,-,-,-,-
Cc1cc(NC(=O)c2cccc(F)c2)ncc1NC(=O)c1ccco1,-,-,-,96,63
COC(=O)c1cn(CCOc2ccccc2)c2ccccc12,-,-,-,96,97
COc1ccc(/C=C/c2ccncc2)c2ccccc12,-,-,-,88.1,54.4
SMILES,CYP2C19 activ,PLAP activator,CYP2C9 activ,CYP2C19 inh,CYP2C9 inhib
COC(=O)c1ccc(COC(=O)c2ccc(S(=O)(=O)N3CCC(C)CC3)cc2)o1,-,-,-,-,68.9
N/C(=N\OC(=O)Nc1ccccc1)c1ncc(C(F)(F)F)cc1Cl,-,-,-,-,-
Cc1c(C(=O)OCc2ccccc2)[nH]c2c1C(=O)CC(c1ccco1)C2 (centres undefined),-,-,-,-,88.7
CCCc1cc(=O)n2c(nc3ccccc32)[nH]1,-,-,-,-,-
O=C(O)c1ccc(N2CCCCCC2)c(N2C(=O)c3ccccc3C2=O)c1,-,-,-,-,-
Clc1ccc2c(c1)CCc1cccnc1C2=C1CCNCC1,.,-,.,.,.
Cc1ccc(SCc2[nH]nc3c2C2(C(=O)Nc4ccc([N+](=O)[O-])cc42)C(C#N)=C(N)O3)cc1 (centres undefined),-,-,-,-,52.5
Brc1cc2c(cc1/C=N/Nc1nc(N3CCCC3)nc(N3CCOCC3)n1)OCO2,-,-,-,-,-
Cc1nn2cc(-c3ccccc3)nc2[nH]c1=O,-,-,-,-,73.8
O=C1CCCCC1C(Nc1ccc(Cl)cc1)c1ccccc1 (centres undefined),-,-,-,82,89
CCCCCCC(=O)NN1CCN(C)CC1,-,-,-,-,-
COc1ccc(N(CC(=O)NCc2ccco2)S(C)(=O)=O)cc1,-,-,-,-,-
Cc1cc(C)c2[nH]c(=O)c(C(c3nnnn3C3CCCC3)N3CCOCC3)cc2c1 (centres undefined),-,-,-,-,-
O=C(CNC(=O)c1ccc(Br)cc1)NCCc1nc2ccccc2[nH]1,-,-,-,-,58
C=CCOC(=O)COc1ccc2c(C)c(CC)c(=O)oc2c1,-,-,-,64,-
O=[N+]([O-])c1cccc(-n2nnnc2CN2CCCCCC2)c1,-,-,-,94.0,-
CC1(C2CC2)NC(=O)NC1=O (centres undefined),-,-,-,-,-
COC(=O)CCCNC(=O)OCc1ccc([N+](=O)[O-])cc1,-,-,-,-,-
COc1ccccc1N1CCN(C(=O)C(Sc2ccccc2)c2ccccc2)CC1 (centres undefined),-,-,-,61,59
CCc1ccccc1N(CC)C(=O)CCc1nc(-c2ccc(C)cc2)no1,-,-,-,-,55
COc1cc(/C=C/C(C)=O)cc(OC)c1OC,-,-,-,-,-
CCCCn1c(SCC(=O)NCc2ccco2)nnc1-c1ccoc1C,-,-,-,-,-
O=C(NC1CC1)c1ccc(S(=O)(=O)NC2CCCCCC2)cc1,-,-,-,54,-
COc1cc(-c2nn3c(-c4ccccc4)nnc3s2)cc(OC)c1OC,-,-,-,74,72
O=c1c(-c2cccc3ccccc23)[n+]([O-])c2ccccc2n1O,-,-,-,-,75
SMILES,CYP2C19 activ,PLAP activator,CYP2C9 activ,CYP2C19 inh,CYP2C9 inhib
CCc1nc(NCC2CCCN2CC)c2nnn(Cc3ccccc3F)c2n1 (centres undefined),-,-,-,-,-
CCCn1c(SCC(=O)c2ccc(CC)cc2)n[nH]c1=O,-,-,-,-,-
COc1ccc(S(=O)(=O)N(Cc2ccc(OC)c(OC)c2)Cc2ccco2)cc1,-,-,-,59,-
Cc1ccc(-c2ccc(CCC(=O)O)n2Cc2ccco2)cc1,-,-,-,-,57
CCOC(=O)C1(Nc2nccs2)Sc2ccccc2NC1=O (centres undefined),-,-,-,64,-
CS(=O)(=O)c1ccc2nc(NC(=O)CCC(=O)c3cccs3)sc2c1,-,-,-,-,-
Cn1c(=O)n(C/C=C/c2ccccc2)c(=O)c2c1nc1n2CCCN1c1ccc(F)cc1,-,-,-,-,-
c1ccc(CSc2nnc(NC3=NCCCCC3)s2)cc1,-,-,-,68,-
N#CC(=C1CCCC1)c1nc(-c2ccccc2)cs1,-,-,-,-,-

# Screens: PubChem BioAssay, Sanford-Burnham Center for Chemical Genomics
